Only some compounds are listed: those with a hit (about 10% of all), similar ones and a draw of the others.
NIH3T3 tox: kills NIH 3T3 cells | NIH 3T3 viability, CellTiter-Glo ATP luminescence, 48-72 h | Potency, µM (titrated, usually from 96.7 µM), inactives show at the top dose activity change, negative = cytotoxicity, most hits filed as inhibitors | 94,000 tested, 4.3% active | AID 1345082; further: on the % scale 0 is the no-effect control and ±100 the full control effect; nearly all actives have a fitted effect of over 55% in size
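Luminescent ATP readout (CellTiter-Glo, 10 min RT) after 48 or 72 hr compound exposure of NIH 3T3 cells seeded at 400 cells/well in 1536-well format; quantitative HTS.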
HEK cytotox: kills HEK 293 cells | Potency, µM (titrated, usually from 115 µM), inactives show top-dose activity change, negative = cytotoxicity, actives largely listed as inhibitors | HEK 293 viability, ATP luminescence (CellTiter-Glo), 48-72 h | 94,000 tested, 6.6% active; further: on the % scale 0 is the no-effect control and ±100 the full control effect; nearly all actives have a fitted effect of over 60% in size
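HEK 293 cells seeded at 250 cells/well were exposed to compound for 48 or 72 hr at 37 degree Celsius. Viability taken as ATP content by CellTiter-Glo luminescence.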
GPT2 inh: blocks human glutamate pyruvate transaminase 2. Q8TD30. Recombinant GPT2, coupled pyruvate oxidase/HRP Amplex Red fluorescence. Potency, µM (doses to about 57.7 µM), inactives show at the top dose activity change, negative = inhibition, most hits filed as inhibitors. 100,000 tested, 0.25% active; further: on the % scale 0 is the no-effect control and ±100 the full control effect; nearly all actives have a fitted effect of over 60% in size
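Fluorescence of coupled pyruvate oxidase/HRP/Amplex Red system (50uM Amplex, 30 min, dark) reports pyruvate formed by GPT2. Enzyme reaction: 10ng/uL GPT2, 2mM L-alanine, 250uM a-KG, 30 min room temperature, pH 7.5; 50uM AOA control.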
NPR1 antag: antagonists of human natriuretic peptide receptor Npr1; P16066; HEK293 hNpr1 GloSensor cGMP, ANP-stimulated luminescence; Potency, µM (titrated, usually from 46.3 µM), for inactives: at the highest dose activity change, negative = inhibition, hits mostly inhibitors; 76,000 tested, 1.6% active; calls by dose curve; further: on the % scale 0 is the no-effect control and ±100 the full control effect; nearly all actives have a fitted effect of over 60% in size
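HEK293 cells stably expressing human Npr1 and cGMP GloSensor pGS-40F, loaded 2 h with 2% GloSensor reagent, given compound 30 min at room temperature. Luminescence read before and 20 min after 0.1 nM hNppA.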
FLuc inh-1: blocks purified firefly luciferase enzyme activity | P08659 | 76,000 tested, 2.5% active | purified P. pyralis luciferase, luminescence, biochemical | Potency, µM (series often up to 115 µM), actives largely listed as inhibitors; further: on the % scale 0 is the no-effect control and ±100 the full control effect; nearly all actives have a fitted effect of over 65% in size
Target sequence (P08659 whole entry, looked up): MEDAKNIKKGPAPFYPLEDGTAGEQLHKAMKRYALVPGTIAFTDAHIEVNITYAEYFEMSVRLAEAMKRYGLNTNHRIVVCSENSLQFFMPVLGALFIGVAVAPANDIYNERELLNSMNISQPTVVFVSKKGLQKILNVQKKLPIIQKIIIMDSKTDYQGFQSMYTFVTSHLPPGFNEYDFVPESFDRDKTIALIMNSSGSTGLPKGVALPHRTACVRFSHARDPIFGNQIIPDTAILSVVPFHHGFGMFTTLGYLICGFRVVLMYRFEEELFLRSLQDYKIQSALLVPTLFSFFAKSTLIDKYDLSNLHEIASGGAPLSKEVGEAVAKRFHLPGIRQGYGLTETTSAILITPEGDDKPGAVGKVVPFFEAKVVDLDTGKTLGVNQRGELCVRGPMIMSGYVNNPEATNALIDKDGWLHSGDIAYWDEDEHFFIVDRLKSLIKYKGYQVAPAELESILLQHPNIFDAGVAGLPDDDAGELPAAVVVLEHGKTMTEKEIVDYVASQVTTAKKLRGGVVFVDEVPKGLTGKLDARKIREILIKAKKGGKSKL
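FLuc 10nM, D-luciferin 10uM, ATP 10uM, Mg acetate 10mM, Tris acetate pH 7.5, Tween/BSA; cpd qHTS; enzyme added last; CCD luminescence.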
FLuc SDR -ATP: stabilizes firefly luciferase without ATP; shares compounds with FLuc inh-1; Purified FLuc-C-HiBiT, Nano-Glo HiBiT luminescence, no ATP; 1,300 tested, 7.8% active; Potency, µM (series often up to 32.7 µM), without a hit: at the top dose activation (signal gain), most hits filed as activators; further: nearly all actives have a fitted effect of over 55% in size
FLuc SDR ATP: firefly luciferase binding stabilization, ATP added | shares compounds with FLuc inh-1 | purified FLuc-C-HiBiT + ATP, HiBiT complementation luminescence | Potency, µM (top dose mostly 32.7 µM), inactives show at the top dose activation (gain of signal), hits mostly activators | 1,300 tested, 8.7% active | AID 1963319;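 further: signal reports ligand binding via conformational change of the enzyme rather than luciferase catalysis; % of control where 0% means no effect; nearly all actives have a fitted effect of over 55% in size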
FLuc inh-2: inhibitors of firefly luciferase enzymatic activity | AID 1963320 | shares compounds with FLuc inh-1 | Potency, µM (doses to about 32.7 µM), for the others: top-dose activity change, negative = inhibition, hits mostly inhibitors | purified FLuc-C-HiBiT enzyme, luciferin luminescence | 1,300 tested, 42% active; further: on the % scale 0 is the no-effect control and ±100 the full control effect; nearly all actives have a fitted effect of over 70% in size
* = called active by the depositor; i = inactive; ? = inconclusive; . = no result shown; [ ] = dose if it differs, or a comment. Unless noted, the call rests on the fitted dose curve; in most records, active means well fitted curve in the direction sought with a large enough effect; inconclusive means small, poorly fitted or top-dose-only effect, or another doubt; inactive means no such curve, though single readings can be large; an effect the other way counts as inactive or inconclusive. Potency means the concentration at half of the fitted maximal effect.

SMILES	NIH3T3 tox	HEK cytotox	GPT2 inh	NPR1 antag	FLuc inh-1	FLuc SDR -ATP	FLuc SDR ATP	FLuc inh-2
Cc1cc(-c2cc3c(cn2)CN(Cc2ccccn2)CCN3)ccn1	89µM*	?	-1%[88.5 µM]	2%[70.6 µM]	14µM*	21%[49.3 µM]	19%[49.3 µM]	?
Cc1ccc(-c2cc(N3CCCN(C(=O)c4cccnc4)CC3)n[nH]2)cc1C	0%	-18%	-4%	-2%	i	.	.	.
COCC(=O)N1CC(C(=O)NCc2cccc(F)c2)CC(c2ccc(F)c(C)c2)C1 (stereo not given)	-18%	?	i	0%	i	.	.	.
Cc1nn(-c2ccc(F)cc2)c(C)c1[C@@H]1C=C[C@@H](NC(=O)c2ccco2)C1	?	?	i	?	?	.	.	.
Cc1ccc(C)c(N2CCN(C(=O)c3ccc(NC(=O)c4nsc5ccccc45)cc3)CC2)c1	.	.	.	.	.	17%	?	?
Cc1ccc(-c2cc(N)n(-c3ccc(C)cc3)n2)cc1	.	.	.	.	.	23%	14%	?
CCS(=O)(=O)N1CCC2(CC1)c1[nH]c3ccccc3c1CCN2C	-32%	?	0%	-1%	i	.	.	.
O=C(CCc1nc2ccccc2s1)N1CCN(C(=O)c2ccco2)CC1	-9%	-10%	1%	-2%	i	.	.	.
CC(C)Oc1ccc(C(=O)Nc2ccc(-c3nc4ccccc4s3)cc2)cc1	.	.	.	.	.	18%	10%	4%
Cc1ccccc1CN1CCc2nc(C(=O)NCCOc3ccccc3)oc2CC1	?	?	-14%[88.5 µM]	-25%[70.6 µM]	i	.	.	.
Cc1ccc(C)c(-c2cc3c(=O)n(CCNC(=O)c4cccc(F)c4)ccn3n2)c1	?	?	-4%	-9%	i	.	.	.
CSCC(=O)Nc1nc2c(s1)C[C@]1(C)CC[C@@H]3[C@H](OC(=O)[C@H]3C)[C@H]1[C@@H]2C	100µM*	35µM*	i	7.1µM*	0.89µM*	?	?	4.5µM*
C=CCNc1c(O)cc2c(O)c1C[C@@H](C)C[C@H](OC)[C@@H](O)[C@@H](C)C=C(C)[C@H](OC(N)=O)[C@@H](OC)C=CC=C(C)C(=O)N2	.	.	-18%	.	.	.	.	.
COc1ccc(-c2cc3c(=O)n(CCNC(=O)c4ccco4)ccn3n2)cc1	?	?	-1%	-16%	7.9µM*	?	?	9.9µM*
COc1cc(C(=O)Nc2cc(C)c(O)c(-c3nc4ccccc4s3)c2)cc(OC)c1OC	.	.	.	.	.	15%	10%	-7%
O=C1c2cnc(-c3cccc(CO)c3)nc2OCCN1c1ccccc1	40µM*	40µM*	-6%[88.5 µM]	?	3.2µM*	20µM*	?	11µM*
COc1ccc2c(c1)OCC(C(=O)NCc1noc(-c3ccco3)n1)C2 (stereo not given)	-22%	i	i[11.5 µM]	3%	i	.	.	.
O=C(NCc1ccc(F)cc1)Nc1cccc(-c2ccc(N3CCOCC3)nn2)c1	-24%	?	3%	?	1.3µM*	?	?	1.8µM*
COc1ccc(Br)cc1C(=O)Nc1nc2ccc(F)cc2s1	.	.	.	.	.	16%	11%	-8%
Cn1cc(CN2CCc3nc(C(=O)Nc4ccccc4)oc3CC2)cn1	.	.	.	.	.	23%[49.3 µM]	17%[49.3 µM]	?
O=C1Cc2c(-c3ccccc3OCc3ccccc3)n[nH]c2CN1CCOc1ccccc1	?	?	-5%	-18%	i	.	.	.
CC(C)C(=O)NC1CCN(Cc2ccc(-c3nc4cccc(Cl)c4s3)cc2)CC1	.	.	.	.	.	13%	9%	-6%
O=C1CC2(CCN(CC3CC3)CC2)Oc2ccccc21	?	?	-1%[88.5 µM]	35µM*	7.9µM*	17%[49.3 µM]	?	?
Cc1ccc2nc([C@H]3CCN(C(C)C)C3)[nH]c2c1	-25%[174 µM]	?	-8%[88.5 µM]	28µM*	7.9µM*	17%[65.7 µM]	16%[65.7 µM]	?
O=C(c1cccnc1)N1CCC(OC2CCN(c3ccccc3)CC2)CC1	-28%	?	i	-5%	i	.	.	.
SMILES	NIH3T3 tox	HEK cytotox	GPT2 inh	NPR1 antag	FLuc inh-1	FLuc SDR -ATP	FLuc SDR ATP	FLuc inh-2
Cc1cc(-c2nc3cc(F)ccc3s2)ccc1NC(=O)[C@@H](N)CCCCN	.	.	-21%	.	.	30%	?	2.5µM*
CC1CNc2c(cccc2S(=O)(=O)N[C@@H](CCCN=C(N)N)C(=O)N2CC[C@@H](C)C[C@@H]2C(=O)O)C1 (stereo not given in full)	.	.	i	.	.	.	.	.
COc1ccc(-c2ccc3c(c2)C(=O)N2CC[C@H](NC(=O)c4cccc(F)c4)[C@H]2C(=O)N3)cc1	?	?	2%	-3%	11µM*	17%	11%	?
COC(=O)c1ccc(NC(=O)N2CCCC(c3nn[nH]n3)C2)cc1 (stereo not given)	0%	i	i	2%	i	.	.	.
C[C@@H]1C(=O)O[C@H]2[C@H]1CC[C@@]1(C)Cc3sc(NC(=O)c4ccncc4)nc3[C@@H](C)[C@H]21	?	56µM*	?	?	0.5µM*	?	?	0.57µM*
CC(C)[C@H](C(=O)Nc1ccc(C(=O)NO)cc1)c1ccccc1	.	.	-43%	.	.	.	.	.
O=C(NCc1cc(F)ccc1F)C1CCN(C(=O)c2ncn3c2COC(c2ccccc2)C3)CC1 (stereo not given)	-7%	-10%	?	-16%	2.2µM*	9%	?	3.1µM*
O=C(Nc1ccccc1)c1nc2c(o1)CCN(Cc1ccccn1)CC2	?	?	-7%[88.5 µM]	?	4µM*	26%[49.3 µM]	?	?
COc1ccc(-c2cc(N3CCN(C(=O)Cc4c(F)cccc4Cl)CC3)n[nH]2)cc1	2%	0%	i	7%	i	.	.	.
COc1ccc(S(=O)(=O)Nc2cc(Cl)cc(Cl)c2OC)cc1N1CCNCC1	.	.	3%	.	.	.	.	.
CC(C)C(=O)NCC(=O)N1CCCCCCNC(=O)CC1c1ccccc1 (stereo not given)	-9%	?	i	1%	i	.	.	.
Cn1nccc1-c1cnc2n[nH]c(-c3ccc4c(c3)OCO4)c2n1	?	?	-8%[88.5 µM]	-14%[70.6 µM]	i	.	.	.
C[C@@H]1C(=O)O[C@H]2[C@H]1CC[C@@]1(C)Cc3sc(NC(=O)COCC(=O)O)nc3[C@@H](C)[C@H]21	i	i	i	0%[70.6 µM]	13µM*	4.5µM*	?	5.7µM*
COCCNC(=O)c1ccc(-c2ccc(N3CCCCC3)nc2)cc1	-12%	?	-3%	-1%	?	.	.	.
CCOc1ccc(NC(=O)CCc2c(C)nc3cc(-c4ccc(Cl)cc4)nn3c2C)cc1	.	.	.	.	.	22%	0.99µM*	2.8µM*
COc1ccc(C(=O)Nc2ccc([C@H]3OCC(=O)N[C@@H]3CO)cc2)cc1OC	-26%[174 µM]	-9%[172 µM]	-2%[88.5 µM]	-1%[70.6 µM]	i	.	.	.
Nc1c(C(=O)Nc2ccc(C(=O)O)cc2)sc2nc3c(cc12)CCCC3	.	.	.	.	.	11µM*	0.25µM*	0.18µM*
CCCn1c(C)cnc1CC1CCN(C(=O)C2(c3ccc(OC)cc3)CC2)C1 (stereo not given)	-25%	28µM*	-21%	-21%	6.3µM*	12%	17%	-14%
Nc1nc2c([nH]c(=O)n2[C@H]2C[C@H](O)[C@@H](CO)O2)c(=O)[nH]1	.	.	.	.	.	11%	8%	7%

Screening data (PubChem)
